Experimental data as given in paper PMC11062922 (Nature Chemical Biology, 2023).
Read-outs that look alike come from different tables or passages of the source.

Key:
Set-up in all cases: species or system human, MV4-11 + K-562 + COLO205 + SK-N-BE2 + OVCAR-8
AURKB = settings: read-out: apparent Kd, compound concentrations: 100 nM and 1000 nM (sheet 'Samples'), n = 1
BTK = settings: read-out: apparent Kd, compound concentrations: 100 nM and 1000 nM (sheet 'Samples'), n = 1
BUB1 = settings: read-out: apparent Kd, n = 1
IRAK3 = settings: read-out: apparent Kd, n = 1
LCK = settings: read-out: apparent Kd, n = 1
MAP3K11 = settings: read-out: apparent Kd, n = 1
MARK2 = settings: read-out: apparent Kd, n = 1
NUAK2 = settings: read-out: apparent Kd, n = 1
PRKAA2 = settings: read-out: apparent Kd, compound concentrations: 100 nM and 1000 nM (sheet 'Samples'), n = 1
PRKCA = settings: read-out: apparent Kd, n = 1
RPS6KA3 = settings: read-out: apparent Kd, compound concentrations: 100 nM and 1000 nM (sheet 'Samples'), n = 1
RPS6KB1 = settings: read-out: apparent Kd, n = 1
CDC42BPB = settings: read-out: apparent Kd, n = 1
EPHA2 = settings: read-out: apparent Kd, n = 1
EPHB1 = settings: read-out: apparent Kd, n = 1
PAK6 = settings: read-out: apparent Kd, n = 1
MAPK14 = settings: read-out: apparent Kd; compound concentrations:100 nM and 1000 nM (sheet 'Samples'); n = 1
ACVR1B = settings: read-out: apparent Kd, n = 1
CIT = settings: read-out: apparent Kd, n = 1
PKN2 = settings: read-out: apparent Kd, n = 1
[1] = compound concentrations:100 nM and 1000 nM (sheet 'Samples')

COc1ccc(Nc2ncc(C#N)c(Nc3ccccc3C(N)=O)n2)cc1N1CCN(C)CC1.Cl [GSK1558669A]
potency estimated from few doses (AURKB; CATDS: 1.8083134151289901E-2): 45.1 nM | potency estimated from few doses (BTK; CATDS: 6.7250041234510503E-3): 871 nM | potency estimated from few doses (BUB1; compound concentrations: 100 nM and 1000 nM (sheet 'Samples'), CATDS: 6.2718506729186104E-3): 1300 nM | potency estimated from few doses (IRAK3; compound concentrations: 100 nM and 1000 nM (sheet 'Samples'), CATDS: 1.44351207371401E-2): 72.7 nM | potency estimated from few doses (LCK; compound concentrations: 100 nM and 1000 nM (sheet 'Samples'), CATDS: 1.44418733031309E-2): 72.7 nM | potency estimated from few doses (MAP3K11; compound concentrations: 100 nM and 1000 nM (sheet 'Samples'), CATDS: 2.8050644020512099E-2): 20.5 nM | potency estimated from few doses (MARK2; compound concentrations: 100 nM and 1000 nM (sheet 'Samples'), CATDS: 8.7535455285316904E-3): 289 nM | potency estimated from few doses (NUAK2; compound concentrations: 100 nM and 1000 nM (sheet 'Samples'), CATDS: 2.1181549202491899E-2): 33.3 nM | potency estimated from few doses (PRKAA2; CATDS: 3.3781833346765697E-2): 15.3 nM | potency estimated from few doses (PRKCA; compound concentrations: 100 nM and 1000 nM (sheet 'Samples'), CATDS: 6.3313527827085804E-3): 1220 nM | potency estimated from few doses (RPS6KA3; CATDS: 1.2141837427484699E-2): 110 nM | potency estimated from few doses (RPS6KB1; compound concentrations: 100 nM and 1000 nM (sheet 'Samples'), CATDS: 6.0370811384274602E-3): 1680 nM

CN(c1ccc(NC(=O)Nc2cccc(Cl)c2)cc1)c1ccnc(N)n1.Cl [GW830707A]
potency estimated from few doses (AURKB; CATDS: 1.11325754696811E-2): 1010 nM | potency estimated from few doses (BTK; CATDS: 1.93862363831281E-2): 58.1 nM | potency estimated from few doses (CDC42BPB; compound concentrations: 100 nM and 1000 nM (sheet 'Samples'), CATDS: 1.55962433330884E-2): 126 nM | potency estimated from few doses (EPHA2; compound concentrations: 100 nM and 1000 nM (sheet 'Samples'), CATDS: 2.1264502158694101E-2): 44.8 nM | potency estimated from few doses (EPHB1; compound concentrations: 100 nM and 1000 nM (sheet 'Samples'), CATDS: 2.4630351484746099E-2): 31.2 nM | potency estimated from few doses (LCK; compound concentrations: 100 nM and 1000 nM (sheet 'Samples'), CATDS: 1.1469376819807401E-2): 788 nM | potency estimated from few doses (NUAK2; compound concentrations: 100 nM and 1000 nM (sheet 'Samples'), CATDS: 1.08459098062964E-2): 1270 nM | potency estimated from few doses (PAK6; compound concentrations: 100 nM and 1000 nM (sheet 'Samples'), CATDS: 1.07398015427933E-2): 1390 nM | potency estimated from few doses (RPS6KB1; compound concentrations: 100 nM and 1000 nM (sheet 'Samples'), CATDS: 1.09553659906664E-2): 1160 nM

Cl.NCc1ccc(-c2nc(-c3ccc(Cl)c(O)c3)c(-c3ccncc3)[nH]2)cc1 [SB-476429-A]
potency estimated from few doses (BUB1; [1]): 2020 nM | potency estimated from few doses (MAPK14): 113 nM

Cc1cccc(Nc2nc(N[C@H]3CCNC3)ncc2C(N)=O)c1.Cl [GSK2197149A]
potency estimated from few doses (IRAK3; [1]): 1280 nM | potency estimated from few doses (MAP3K11; [1]): 1330 nM | potency estimated from few doses (PRKCA; [1]): 437 nM

O=C(O)C(F)(F)F.O=c1[nH]ccc2nc(N[C@@H]3CCNC3)nc(Nc3ccc4c(c3)S(=O)(=O)CC4)c12 [GSK2181306A]
potency estimated from few doses (AURKB; CATDS: 8.4552521896549809E-3): 1530 nM | potency estimated from few doses (CDC42BPB; compound concentrations: 100 nM and 1000 nM (sheet 'Samples'), CATDS: 8.6780352700712906E-3): 1380 nM | potency estimated from few doses (MARK2; compound concentrations: 100 nM and 1000 nM (sheet 'Samples'), CATDS: 1.1093040316995199E-2): 635 nM | potency estimated from few doses (NUAK2; compound concentrations: 100 nM and 1000 nM (sheet 'Samples'), CATDS: 1.3760463216936501E-2): 376 nM | potency estimated from few doses (PAK6; compound concentrations: 100 nM and 1000 nM (sheet 'Samples'), CATDS: 8.7541295114789697E-3): 1330 nM | potency estimated from few doses (PRKCA; compound concentrations: 100 nM and 1000 nM (sheet 'Samples'), CATDS: 1.32180266874378E-2): 412 nM | potency estimated from few doses (RPS6KA3; CATDS: 9.3639610273777898E-3): 1050 nM

COc1cc(Nc2nccc(-c3cnn4ncccc34)n2)cc(OC)c1 [GW801372X]
potency estimated from few doses (IRAK3; compound concentrations: 100 nM and 1000 nM (sheet 'Samples'), CATDS: 2.51875293793523E-2): 553 nM | potency estimated from few doses (MAP3K11; compound concentrations: 100 nM and 1000 nM (sheet 'Samples'), CATDS: 1.8293530288082401E-2): 1660 nM

CC(C)Nc1cc(-c2ccc3c(N)n[nH]c3c2)nc(N)n1 [GSK2221681A]
potency estimated from few doses (ACVR1B; [1]): 803 nM

Cc1ccccc1-n1ncc(C(=O)c2ccccc2)c1N [RO1151248-000]
potency estimated from few doses (EPHA2; compound concentrations: 100 nM and 1000 nM (sheet 'Samples'), CATDS: 1.9884880942714601E-2): 1440 nM

COC(=O)c1cccc(NC(=O)NC2CCN(c3ccnc(Nc4cc(OC)c(OC)c(OC)c4)n3)C2)c1 (stereo not shown) [GSK1379767A]
potency estimated from few doses (IRAK3; compound concentrations: 100 nM and 1000 nM (sheet 'Samples'), CATDS: 0.12620401960154601): 1050 nM

CC(C)Oc1ccc2c(-c3ccnc(Nc4ccc(N5CCN(C)CC5)cc4)n3)cnn2n1 [GW696155X]
potency estimated from few doses (BUB1; [1]): 853 nM | potency estimated from few doses (IRAK3; [1]): 464 nM | potency estimated from few doses (NUAK2; [1]): 600 nM

NCC(NC(=O)c1cc(-c2cn[nH]c2)c(-c2ccnc3[nH]ccc23)s1)c1ccccc1.NCC(NC(=O)c1cc(-c2cn[nH]c2)c(-c2ccnc3[nH]ccc23)s1)c1ccccc1.O=C(O)C(F)(F)F.O=C(O)C(F)(F)F (stereo not shown) [GSK1325775A]
potency estimated from few doses (ACVR1B; compound concentrations: 100 nM and 1000 nM (sheet 'Samples'), CATDS: 3.7153250837812998E-2): 1020 nM | potency estimated from few doses (CDC42BPB; compound concentrations: 100 nM and 1000 nM (sheet 'Samples'), CATDS: 0.23472145831324301): 29.3 nM | potency estimated from few doses (CIT; compound concentrations: 100 nM and 1000 nM (sheet 'Samples'), CATDS: 4.2305109651231403E-2): 719 nM | potency estimated from few doses (PKN2; compound concentrations: 100 nM and 1000 nM (sheet 'Samples'), CATDS: 3.8123557619569197E-2): 949 nM

O=C(O)C(F)(F)F.O=C(O)C(F)(F)F.O=c1[nH]ccc2nc(N[C@@H]3CCCNC3)nc(Nc3ccc(S(=O)(=O)N4CCOCC4)cc3)c12.O=c1[nH]ccc2nc(N[C@@H]3CCCNC3)nc(Nc3ccc(S(=O)(=O)N4CCOCC4)cc3)c12 [GSK2177277A]
potency estimated from few doses (AURKB; CATDS: 9.0566947478628902E-3): 373 nM | potency estimated from few doses (CDC42BPB; compound concentrations: 100 nM and 1000 nM (sheet 'Samples'), CATDS: 1.0245441654914001E-2): 255 nM | potency estimated from few doses (MAP3K11; compound concentrations: 100 nM and 1000 nM (sheet 'Samples'), CATDS: 9.6570166700827697E-3): 305 nM | potency estimated from few doses (MARK2; compound concentrations: 100 nM and 1000 nM (sheet 'Samples'), CATDS: 1.4475960848297199E-2): 105 nM | potency estimated from few doses (NUAK2; compound concentrations: 100 nM and 1000 nM (sheet 'Samples'), CATDS: 4.5069810988754302E-2): 13.3 nM | potency estimated from few doses (PAK6; compound concentrations: 100 nM and 1000 nM (sheet 'Samples'), CATDS: 6.8069472857734698E-3): 1140 nM | potency estimated from few doses (PKN2; compound concentrations: 100 nM and 1000 nM (sheet 'Samples'), CATDS: 1.4426641074697899E-2): 105 nM | potency estimated from few doses (PRKAA2; CATDS: 4.4200978243391198E-2): 13.7 nM | potency estimated from few doses (PRKCA; compound concentrations: 100 nM and 1000 nM (sheet 'Samples'), CATDS: 8.97994124779509E-3): 383 nM | potency estimated from few doses (RPS6KA3; CATDS: 8.0041967490872001E-3): 573 nM

COc1cc(Nc2nccc(N3CCC(NC(=O)c4cccc(NC(C)=O)c4)C3)n2)cc(OC)c1OC (stereo not shown) [GSK1379754A]
potency estimated from few doses (IRAK3; compound concentrations: 100 nM and 1000 nM (sheet 'Samples'), CATDS: 0.18683076270721999): 372 nM | potency estimated from few doses (RPS6KB1; compound concentrations: 100 nM and 1000 nM (sheet 'Samples'), CATDS: 8.2773531247457094E-2): 1830 nM

CC(=O)N[C@@H](Cc1ccc(OP(=O)(O)O)cc1)C(=O)N[C@H]1CCC(=O)N2CCC[C@@H](C(=O)NCc3ccc(Cl)cc3)N2C1=O [RO0325308-000]
potency estimated from few doses (EPHA2; [1]): 1130 nM | potency estimated from few doses (EPHB1; [1]): 71.6 nM | potency estimated from few doses (IRAK3; [1]): 1530 nM

Cc1n[nH]c2cc(Nc3ccnc(Nc4cccc(CN5CCOCC5)c4)n3)ccc12 [GW682569X]
potency estimated from few doses (IRAK3; compound concentrations: 100 nM and 1000 nM (sheet 'Samples'), CATDS: 0.17881857649065999): 348 nM

CCn1c(-c2cccnc2O)nc2cnccc21 [SB-736715]
potency estimated from few doses (ACVR1B; compound concentrations: 100 nM and 1000 nM (sheet 'Samples'), CATDS: 1.8200726561527599E-2): 889 nM | potency estimated from few doses (IRAK3; compound concentrations: 100 nM and 1000 nM (sheet 'Samples'), CATDS: 1.50971530533868E-2): 1280 nM

CS(=O)(=O)CCn1c(=O)c(Oc2ccc(F)cc2F)cc2cnc(NC3CCOCC3)nc21 [RO5027956-000]
potency estimated from few doses (BUB1; [1]): 1490 nM | potency estimated from few doses (EPHA2; [1]): 1060 nM | potency estimated from few doses (EPHB1; [1]): 892 nM | potency estimated from few doses (LCK; [1]): 1160 nM | potency estimated from few doses (MAP3K11; [1]): 1930 nM | potency estimated from few doses (MAPK14): 17.9 nM

CCn1c(-c2nonc2N)nc2c(C#CC(C)(C)O)nc(O[C@@H](CN)c3ccccc3)cc21.O=C(O)C(F)(F)F [GSK1007102B]
potency estimated from few doses (CDC42BPB; [1]): 1280 nM | potency estimated from few doses (CIT; [1]): 21.1 nM | potency estimated from few doses (MARK2; [1]): 173 nM | potency estimated from few doses (PAK6; [1]): 1090 nM | potency estimated from few doses (PKN2; [1]): 390 nM | potency estimated from few doses (PRKCA; [1]): 1410 nM | potency estimated from few doses (RPS6KB1; [1]): 1890 nM
